{"source": "PubChem BioAssay (NCI)", "note": "This is part of a sample that, as a whole, favours compounds with a hit. Of some 83,000 tested, about 20% had one in any assay.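 A percent growth of 40 corresponds to 60% growth inhibition; 0 means no net growth; -100 means all cells died. Active threshold: below 10.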 Unmarked numbers belong to inactive results. Active and inactive are the calls of the source.", "data": [{"tested_on": "MDA-MB-468 breast", "test": "NCI-60 one-dose screen, 48 h (100 = growth as untreated, 0 = no growth, -100 = all killed)", "conditions": "10 µM unless noted", "values": [{"smiles": "CCN1CCN(c2nc(NNC(=O)Cc3ccccc3)nc(N3CCN(C(c4ccccc4)c4ccccc4)CC3)n2)CC1", "growth": "12.2%"}, {"smiles": "COc1ccccc1/C=C1\\Oc2cc(OCCN3CCC(Cc4ccccc4)CC3)ccc2C1=O", "growth": "76.4%"}, {"smiles": "Cc1noc(C)c1-c1cc(O)cc(C(O)c2ccccc2)c1", "note": "(stereo not given)", "growth": "24.9%"}, {"smiles": "O=C(CSc1nccc(Nc2ccc(S(=O)(=O)Nc3nccs3)cc2)n1)c1ccc(F)cc1", "growth": "98.6%"}, {"smiles": "O=c1c(CNc2ccc(S(=O)(=O)Nc3ncccn3)cc2)coc2ccccc12", "growth": "108%"}, {"smiles": "COc1cc2c(cc1O)C(=O)CCCC2", "growth": "87.3%"}, {"smiles": "COc1ccc(-c2nnc(-c3c(-c4ccccc4)nc4ncccn34)o2)cc1OC", "growth": "99.1%"}, {"smiles": "CC1c2ccccc2-c2ccccc2N1C", "note": "(stereo not given)", "growth": "103%"}, {"smiles": "COc1ccc2c(c1)N(CCO)C1=C(C(=O)OC1)C2c1cc(OC)c(OC)c(OC)c1", "note": "(stereo not given)", "growth": "3.62% (active)"}, {"smiles": "COc1ccc2c(c1)C(C)Cc1c(N(C)C)ncnc1N2C", "note": "(stereo not given)", "growth": "29.9%"}, {"smiles": "COc1ccc(Cn2cc3c(c2-c2ccccc2)CCc2cnoc2-3)cc1", "growth": "55.2%"}, {"smiles": "C/C(=C\\c1ccc(OCC(=O)O)c(Cl)c1Cl)[N+](=O)[O-]", "growth": "119%"}, {"smiles": "CN(C)CCn1c(=O)c2ccccc2n2nc3ccccc3c12", "growth": "105%"}, {"smiles": "CCCC[n+]1c(/C=C\\c2c(OC)cc(OC)cc2OC)ccc2ccccc21", "growth": "-31% (active)"}, {"smiles": "CN1CCN(Cc2ccc(NC(=O)c3cncc(C#Cc4cnc5ccc(OCC6COC6)nn45)c3)cc2C(F)(F)F)CC1", "growth": "-60.7% (active)"}, {"smiles": "C=C(C)[C@@H]1CC[C@]2(C)[C@H](CC=C3[C@@H]4[C@H](C)[C@@H](C)CC[C@]4(CO)CC[C@]32C)[C@@]1(C)CCCN", "growth": "-54.7% (active)"}, {"smiles": "CCN1C(=O)N(CC)C2Nn3c(s/c(=C\\c4ccccc4F)c3=O)=NC21", "note": "(stereo not given)", "growth": "28.9%"}, {"smiles": "CC(Cc1cccc2ccccc12)C(N)=O", "note": "(stereo not given)", "growth": "110%"}, {"smiles": "CCCCCN1C=C/C(=C\\C(=O)N(C)c2cccc3ccccc23)c2ccccc21", "growth": "70.9%"}, {"smiles": "C/C(=C(/C)C1CC1CCNC1CCC(NC(=O)OC(C)(C)C)CC1)c1ccccc1", "note": "(stereo not given)", "growth": "35.3%"}, {"smiles": "C/C(=N/Nc1nc(N/N=C(/C)c2ccc([N+](=O)[O-])cc2)nc(N2CCOCC2)n1)c1ccc([N+](=O)[O-])cc1", "growth": "79.7%"}, {"smiles": "O=[N+]([O-])c1ccc(-c2cc3c(Nc4ccc(OCc5cccc(Cl)c5)c(Cl)c4)ncnc3s2)cc1", "growth": "56.2%"}, {"smiles": "COc1ccc(C(=O)/C=C/c2ccc(/C=C/c3cc(OC)c(OC)c(OC)c3)cc2)cc1", "growth": "51.9%"}, {"smiles": "N#Cc1c2ccccc2c2n1-c1ccccc1OC(c1ccccc1)C2=O", "note": "(stereo not given)", "growth": "65.7%"}, {"smiles": "Cn1cc(-c2nn3cc(-c4ccncc4)nc3s2)c2cc(F)ccc21", "growth": "54.6%"}, {"smiles": "Cc1cccc(NC(=O)Nc2ccc(-c3ccc4c(c3)NC(=O)/C4=C\\c3ccc[nH]3)cc2)c1", "growth": "-0.651% (active)"}, {"smiles": "CCN(CC)CCCC(C)NCc1ccccc1", "note": "(stereo not given)", "growth": "112%"}, {"smiles": "COC1=CC(c2ccc[nH]2)=N/C1=C\\c1[nH]c(C)c(C(=O)OCc2ccccc2)c1C", "growth": "-83.2% (active)"}, {"smiles": "CCC(=O)Oc1ccc(/C=N/NC(N)=S)nc1", "growth": "18.7%"}, {"smiles": "COC(=O)/C=C1\\SC(=Nc2cccc(OC)c2)N(CCc2c[nH]c3ccccc23)C1=O", "growth": "64%"}, {"smiles": "C#CCn1cccc1CNc1ccc(OC)cc1", "growth": "-76.9% (active)"}, {"smiles": "COc1ccc2ccccc2c1/C=N/N1CCCCC1", "growth": "113%"}, {"smiles": "O=C1/C(=C\\c2ccc(F)cc2)CN(C(=O)c2ccccc2F)C/C1=C\\c1ccc(F)cc1", "growth": "-74% (active)"}, {"smiles": "COc1cc(C(N)=O)cc(OC)c1OC", "growth": "103%"}, {"smiles": "COC(=O)[C@]12CC[C@@H](C)[C@H](C)[C@@H]1C1=CC[C@@H]3[C@@]4(C)C[C@@H](OC(=O)/C=C/c5ccccc5)[C@H](O)[C@@](C)(CO)[C@@H]4[C@H](O)C[C@@]3(C)[C@]1(C)CC2", "growth": "-19.2% (active)"}, {"smiles": "CCn1cc(Cc2cc(C(=O)Nc3cc4cc(OC)c(OC)cc4c(C)n3)ccc2Cl)cn1", "growth": "35.5%"}, {"smiles": "COc1cc(C)c(C2C(C#N)=C(N)Oc3n[nH]c(-c4cccs4)c32)cc1C(C)C", "note": "(stereo not given)", "growth": "101%"}, {"smiles": "Nc1ccc([N+](=O)[O-])cc1N=C/C=C/c1ccccc1", "growth": "46.4%"}, {"smiles": "CC(=O)Nc1ccc2c(c1)C(=O)c1cccc(C(=O)O)c1-2", "growth": "90.9%"}, {"smiles": "CCOC(=O)C(=O)Cc1cccnn1", "growth": "102%"}]}]}
